Rows were chosen to be rich in hits. Some 1.7% of all compounds tested hit in one or more screens of this group.
F508del corr: F508del CFTR correction, initial screen, CFBE line, single point; CFBE cells, YFP halide quenching; stimulated with forskolin plus potentiator P3; % fluorescence drop versus neutral controls; actives 0.36% (n = 350,000); activity (quench increase), % at 7.58 µM; AID 720511, 2013;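 active = mean added fluorescence quench of at least 8% versus neutral control, with both replicates also reaching 8%; inconclusive = only one of the mean or replicate conditions met; inactive = mean below 8% and not both replicates reaching 8%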;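 also: cells transiently co-express mutant CFTR-F508del with the halide-sensitive YFP; corrector assay measuring rescue of mutant channel to the surface after 24 h compound exposure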
Vif imaging: HIV Vif self-association inhibitors, primary screen, imaging, HEK293T, single point. inhibition, % at 7.49 µM. actives 0.35% (n = 340,000). HEK293T cells, Vif self-association by quenched fluorescence, 24 h; in the data active = inhibition above about 50%, passing the limit was not always enough; inconclusive = no clear call, values can overlap the other calls; inactive = below about 31%
FGF22 binding: binders of human FGF22 protein, primary screen, FGF22 synaptogenesis inhibitor project, biophysical, thermal shift, single point; actives 1.5% (n = 340,000); AID 651658, 2012; activity (Tm shift, normalised), % at 9.99 µM; recombinant FGF22 thermal shift, SYPRO orange fluorescence; percent of sucrose octasulfate shift, DMSO zero;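 active = mean Tm shift, scaled 0 neutral to 100 positive control, at about 1.3% or above, every replicate too, limit read from the data; inconclusive = no clear call, values can overlap the other calls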
Target sequence (Q9HCT0 whole entry, looked up): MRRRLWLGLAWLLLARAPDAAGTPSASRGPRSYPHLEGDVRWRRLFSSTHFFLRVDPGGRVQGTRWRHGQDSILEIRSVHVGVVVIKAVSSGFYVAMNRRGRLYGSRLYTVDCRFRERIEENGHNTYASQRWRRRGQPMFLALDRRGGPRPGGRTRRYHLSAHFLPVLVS
Starred values were filed as active, the others as inactive; ? = inconclusive; . = no result shown; + = active, no number.

SMILES	F508del corr	Vif imaging	FGF22 binding
N#C[C@H]1[C@@H](c2ccc(C3=CCCC3)cc2)[C@@H](CO)N1C(=O)C1CCOCC1	2	.	0
C[C@@H]1CN([C@@H](C)CO)S(=O)(=O)c2ccc(C#Cc3ccncc3)cc2O[C@H]1CN(C)C(=O)Nc1ccc2c(c1)OCO2	3	.	0
O=C(NC[C@H]1CC[C@H]2[C@H](CN2Cc2cc(-c3ccccc3)on2)O1)c1ccc2c(c1)OCO2	-1	.	.
COc1cc(/C=N/NC(=O)c2ccccc2)ccc1O	1	-4	42
COCCCN1C(=O)C(=O)/C(=C(/O)c2ccc(S(=O)(=O)N3CCCCC3)cc2)C1c1ccc(O)cc1 (stereo not drawn)	-2	-5	43*
Cc1ccc(S(=O)(=O)Nc2ccc3c(c2)C(=O)N([C@H](C)CO)C[C@H](C)[C@H](CN(C)S(=O)(=O)c2cn(C)cn2)OCCCC[C@H](C)O3)cc1	-1	.	0
O=C(O)CNS(=O)(=O)/C=C/c1ccccc1	-4	-4	1
S=C(NC1CCCC1)NC1CC1	-2	-9	0
CCOC(=O)CSc1cc(C)nc2ccc(OC)cc12	0	-3	43*
O=C(O)CN1C(=O)CSC1=S	1	-3	0
NCC(=O)NNC(=O)OCC1c2ccccc2-c2ccccc21	8.6*	-1	0
C[C@@H]1CCCCO[C@@H](CN(C)CC2CCCCC2)[C@H](C)CN([C@@H](C)CO)C(=O)c2cc(NC(=O)Nc3ccccc3)ccc2O1	-2	.	0
O=C(c1ccco1)N1CCN(S(=O)(=O)c2ccccc2[N+](=O)[O-])CC1	2	12	0
Cc1nc(NC(=O)CCl)sc1C(=O)N(C)C	-1	8	43*
Cc1c(C(=O)O)cccc1-c1ccc(/C=C2/NC(=O)N(c3ccccc3)C2=O)o1	0	9	1
Cc1cccc(C)c1NC(=O)Cn1c(=O)c(N2CCCCC2)c(N)n(C)c1=O	-2	21	-1
CCCCCn1c(SCC(=O)OCC)nc2cc(C(=O)N3CCC(C(N)=O)CC3)ccc2c1=O	.	6	.
C[C@@H]1CN([C@H](C)CO)C(=O)c2cc(NS(=O)(=O)c3cn(C)cn3)ccc2O[C@@H](C)CCCCO[C@@H]1CN(C)Cc1ccc(C(F)(F)F)cc1	0	.	0
O=C(Cc1ccccc1[N+](=O)[O-])NCc1ccc(Cl)cc1	.	2	.
C=CCc1cccc2cc(C(=O)O)c(=O)oc12	.	-5	.
c1cc(CNc2ccc3c(c2)OCO3)ccn1	.	3	.
O=C(COC(=O)c1ccc(S(=O)(=O)N2CCOCC2)cc1)Nc1ccccc1F	1	?	0
COc1ccccc1CNc1nc(-c2cc(C)n(C)c2C)cs1	.	-4	.
Cc1noc(C)c1NC(=O)N(C)C[C@@H]1Oc2c(NC(=O)c3nc4ccccc4s3)cccc2C(=O)N([C@@H](C)CO)C[C@@H]1C	2	.	0
COc1cccc(NC(=O)N2CCN(S(C)(=O)=O)CC2)c1	.	-3	0
SMILES	F508del corr	Vif imaging	FGF22 binding
Cc1ccnc(NS(=O)(=O)c2ccc(NC(=O)c3ccc([N+](=O)[O-])s3)cc2)n1	-1	4	44*
CCCCCNCC(=O)Nc1cc(C(F)(F)F)ccc1OCCOC	-3	-9	44*
N/C(=N\NC(=O)c1ccc(F)cc1)c1cc2ccccc2oc1=O	-3	1	43*
C[C@H](CO)N1C[C@H](C)[C@H](CN(C)S(=O)(=O)c2ccc(F)cc2)OCCCC[C@H](C)Oc2ccc(NC(=O)CCC(F)(F)F)cc2C1=O	2	.	0
Oc1ccc(/C=N/N=C/c2ccc(O)cc2)cc1	-2	13	66*
COc1ccc(S(=O)(=O)Nc2cccc3c2O[C@H](CN(C)Cc2ccc(C(=O)Nc4ccccc4N)cc2)[C@H](C)CN([C@H](C)CO)C3=O)cc1	4	.	-1
Cc1cc(Oc2ccc(=O)n(C)n2)nc(SCc2ccccc2)n1	-1	5	43*
C[C@H]1CN([C@@H](C)CO)C(=O)c2c(c3ccccc3n2C)-c2ccccc2CO[C@H]1CN(C)Cc1ccc(Oc2ccccc2)cc1	-3	.	1.3*
N#CC1=C(N)Oc2ccc3ccccc3c2C1c1cccnc1 (stereo not drawn)	?	-14	43*
CC(=O)C1=C(C)NC(SCC(=O)c2ccc(Cl)c(Cl)c2)=C(C#N)C1c1ccco1 (stereo not drawn)	4	82*	0
CCCCN1C(=O)/C(=C/C=C2\SCCN2C)SC1=S	3	17	0
O=C(N/N=C/c1ccc(O)cc1O)C(=O)N/N=C/c1ccc(O)cc1O	-1	62*	0
OC[C@@H]1[C@@H](c2ccccc2)C2(CN(CCC(F)(F)F)C2)N1Cc1cccnc1	3	.	0
CO/N=C/C(C#N)=C/c1cc(C(=O)c2ccc(F)cc2)cn1C	.	12	43*
O=C(CN1CCOCC1)NCC[C@@H]1CC[C@H](NC(=O)Nc2ccccc2)[C@H](CO)O1	1	.	0
Fc1ccccc1C1CCN(Cc2nc(CC3CC3)no2)C1 (stereo not drawn)	2	-3	0
O=C(Cn1nnc(-c2ccc3c(c2)OCO3)n1)NCc1ccccc1	-1	4	0
CNC[C@@H]1Oc2ccc(NS(=O)(=O)c3ccc(Cl)cc3)cc2CC(=O)N([C@H](C)CO)C[C@H]1C	-2	.	0
CNC(=O)C[C@H]1CC[C@@H]2[C@H](COc3ccc(NC(=O)c4ccc(C(F)(F)F)cc4)cc3C(=O)N2C)O1	0	.	0
CC1Cc2ccccc2N1C(=O)CNCCCN(C)C (stereo not drawn)	.	14	.
CN(CC(=O)Nc1ccc(Cl)c(C(F)(F)F)c1)C(=O)CCN1C(=O)C2CCCCC2C1=O (stereo not drawn)	10*	20	0
C[C@H]1CCCCO[C@@H](CN(C)C(=O)Nc2ccc(F)cc2)[C@@H](C)CN([C@@H](C)CO)C(=O)c2cc(NC(=O)c3ccncc3)ccc2O1	-1	.	1
C[C@H](CO)N1C[C@H](C)[C@@H](CN(C)C(=O)Nc2cccc3ccccc23)Oc2c(NC(=O)Nc3cccc4ccccc34)cccc2C1=O	2	.	0
O=C(c1ccc(Cl)c(Cl)c1)N(Cc1ccco1)c1ccc(O)cc1	.	54*	.
COCC(=O)N1[C@@H]2c3ccc(C4=CCCCC4)c(=O)n3C[C@@H]2[C@@H](CO)[C@@H]1C(=O)N1CCN(C)CC1	0	.	.
SMILES	F508del corr	Vif imaging	FGF22 binding
CC(C)CC#Cc1ccc2c(c1)O[C@@H](CN(C)S(C)(=O)=O)[C@H](C)CN([C@H](C)CO)S2(=O)=O	.	.	-1
CC(C)CCNC(=O)c1cccc(S(=O)(=O)N2CCc3ccccc32)c1	.	-3	.
CN(C)CC#Cc1ccc([C@@H]2[C@H]3CN(C(=O)Cc4cccnc4)CC(=O)N3[C@H]2CO)cc1	-3	.	.
O=[N+]([O-])c1cc(-c2cnc3ccccc3n2)ccc1Cl	0	-3	44*
CCCn1c(N)c(N(CCOC)C(=O)c2ccc(-c3ccccc3)cc2)c(=O)[nH]c1=O	-3	-1	0
CN(C(=O)c1ccc(OC2CCN(S(=O)(=O)N(C)C)CC2)cc1)C1CCCCC1	1	3	0
COc1ccc(C2Nc3ccccc3C(=O)N2NC(C)=O)cc1OC (stereo not drawn)	0	-1	0
Cc1ccc(-c2ccc3c(c2)O[C@@H](CN(C)C(=O)Nc2ccccc2)[C@@H](C)CN([C@@H](C)CO)S3(=O)=O)cc1	0	.	1.5*

High-throughput results deposited in PubChem by Broad Institute.
